# Records with an inconclusive call do not appear. A call without a number means that no potency is given here. Values without a mark were called inactive. The source made the active and inactive calls. The call rests on the fitted dose curve; in most records, active means well fitted curve in the direction sought with a large enough effect; inconclusive means small, poorly fitted or top-dose-only effect, or another doubt; inactive means no such curve, though single readings can be large; an effect the other way counts as inactive or inconclusive.
# Assays:
# CRL-7250 = normal cell line; experiment: Cytotoxic Profiling of Annotated Libraries Using Quantitative High-Throughput Screening (AID 1296008); conditions: Five cell lines viability, CellTiter-Glo ATP luminescence, 48-72 h; max response: hits give low values; further: nearly all actives have a fitted effect of over 60% in size; further: potency means the concentration at half of the fitted maximal effect
# Procedure, shortened: (§1)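 Cells exposed to compounds for 48 or 72 hr at 37 degrees Celsius. Viability read as ATP-coupled luminescence with CellTiter-Glo after 10 min at room temperature.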
# HaCat [1] = experiment: as above; conditions: Five cell lines viability, CellTiter-Glo ATP luminescence, 48-72 h; max response: hits give low values
# Procedure, shortened: as §1
# KB-3-1 = experiment: as above; conditions: Five cell lines viability, CellTiter-Glo ATP luminescence, 48-72 h; max response: hits give low values
# Procedure, shortened: as §1
# NIH3T3 [2] = experiment: as above; conditions: Five cell lines viability, CellTiter-Glo ATP luminescence, 48-72 h; max response: hits give low values
# Procedure, shortened: as §1
# HACAT [3] = experiment: qHTS assay to identify novel small-molecules to repurpose for Merkel cell carcinoma treatment (AID 1296009); conditions: MCC and control cell lines, CellTiter-Glo viability, 72 h; at 44.8 µM (top of the series) unless noted; further: nearly all actives have a fitted effect of over 60% in size; further: potency means the concentration at half of the fitted maximal effect
# Procedure, shortened: (§2)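 Cells were treated for 72 hr at 37 degree celsius with compounds in 8- or 11-point dose response. Viability was read by CellTiter-Glo luminescence, normalized to no-cell (cytotoxicity) and DMSO controls.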
# MCC-13 = experiment: as above; conditions: MCC and control cell lines, CellTiter-Glo viability, 72 h; series mostly up to 46 µM
# Procedure, shortened: as §2
# MCC-26 = experiment: as above; conditions: MCC and control cell lines, CellTiter-Glo viability, 72 h; series mostly up to 46 µM
# Procedure, shortened: as §2
# MKL-1 = experiment: as above; conditions: MCC and control cell lines, CellTiter-Glo viability, 72 h; series mostly up to 46 µM
# Procedure, shortened: as §2
# MKL-2 = experiment: as above; conditions: MCC and control cell lines, CellTiter-Glo viability, 72 h; series mostly up to 46 µM
# Procedure, shortened: as §2
# UISO = experiment: as above; conditions: MCC and control cell lines, CellTiter-Glo viability, 72 h; series mostly up to 46 µM
# Procedure, shortened: as §2
# WaGa = experiment: as above; conditions: MCC and control cell lines, CellTiter-Glo viability, 72 h; series mostly up to 46 µM
# Procedure, shortened: as §2
# HEK293 = experiment: Cytotoxic Profiling of Annotated Libraries Using Quantitative High-Throughput Screening (AID 1296008); conditions: Five cell lines viability, CellTiter-Glo ATP luminescence, 48-72 h; max response: hits give low values; further: nearly all actives have a fitted effect of over 60% in size; further: potency means the concentration at half of the fitted maximal effect
# Procedure, shortened: as §1
# C33A = experiment: Primary qHTS to identify gynecologic anti-cancer compounds using libraries of approved drugs and bioactive compounds (AID 1345084); conditions: Gynecologic cancer cell panel viability, ATPlite luminescence, 48 h; series mostly up to 57.5 µM; further: nearly all actives have a fitted effect of over 55% in size
# Procedure, shortened: (§3)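 In this quantitative HTS, cell killing is estimated from loss of ATP-dependent luciferase light. Cells see five compound concentrations over a 48 h exposure.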
# HeLa = experiment: as above; conditions: Gynecologic cancer cell panel viability, ATPlite luminescence, 48 h; series mostly up to 57.5 µM
# Procedure, shortened: as §3
# Hek293T [4] = experiment: as above; conditions: Gynecologic cancer cell panel viability, ATPlite luminescence, 48 h, control line for the selectivity index; series mostly up to 57.5 µM
# Procedure, shortened: as §3
# JEG-3 = experiment: as above; conditions: Gynecologic cancer cell panel viability, ATPlite luminescence, 48 h; series mostly up to 57.5 µM
# Procedure, shortened: as §3
# HEK293T [5] = experiment: qHTS assay to identify novel small-molecules to repurpose for Merkel cell carcinoma treatment (AID 1296009); conditions: MCC and control cell lines, CellTiter-Glo viability, 72 h; series mostly up to 44.8 µM; further: nearly all actives have a fitted effect of over 60% in size; further: potency means the concentration at half of the fitted maximal effect
# Procedure, shortened: as §2
# NIH3T3 [6] = experiment: as above; conditions: MCC and control cell lines, CellTiter-Glo viability, 72 h; at 44.8 µM (top of the series) unless noted
# Procedure, shortened: as §2
structure (smiles),measurement,setting,value
CCCCCCCN(CC)CCCC(O)c1ccc(NS(C)(=O)=O)cc1 (stereo unspecified),max response,CRL-7250,0.839%
same,outcome,HaCat [1],inactive
same,max response,KB-3-1,-6.17%
same,max response,NIH3T3 [2],-1.95%
same,outcome,HACAT [3],inactive
same,Potency,MCC-13,inactive
same,Potency,MCC-26,inactive
same,Potency,MKL-1,inactive
same,Potency,MKL-2,inactive
same,Potency,UISO,inactive
same,Potency,WaGa,inactive
CC(N[C@H]1CCCC[C@H]1NC(=O)c1ccc(Cl)cc1)c1cccc2ccccc12 (stereo partly specified),max response,CRL-7250,2.81%
same,outcome,HaCat [1],inactive
same,max response,KB-3-1,1.61%
same,max response,NIH3T3 [2],-12.9%
same,outcome,HACAT [3],inactive
same,Potency,MCC-13,inactive
same,Potency,MCC-26,inactive
same,Potency,MKL-2,418 nM (active)
same,Potency,UISO,inactive
Cc1ccc([N+](=O)[O-])cc1S(=O)(=O)N(C)N=Cc1cnc2ccc(Br)cn12,Potency,CRL-7250,18.7 nM (active)
same,Potency,HEK293,23.5 nM (active)
same,Potency,KB-3-1,20.9 nM (active)
same,Potency,NIH3T3 [2],74.3 nM (active)
same,Potency,MKL-2,209 nM (active)
same,Potency,UISO,41.8 nM (active)
CCc1cc(C(C)=NOCc2ccc(C3CCCCC3)c(C(F)(F)F)c2)ccc1CN1CC(C(=O)O)C1,max response,CRL-7250,2.27%
same,outcome,HaCat [1],inactive
same,outcome,KB-3-1,inactive
same,max response,NIH3T3 [2],-5.84%
same,outcome,HACAT [3],inactive
same,Potency,MCC-13,inactive
same,Potency,MCC-26,inactive
same,Potency,MKL-1,inactive
same,Potency,MKL-2,6620 nM (active)
same,Potency,WaGa,inactive
COc1cc2ncnc(Nc3cccc(Br)c3)c2cc1OC,max response,CRL-7250,-23.5%
same,max response,HEK293,-29.7%
same,outcome,KB-3-1,inactive
same,max response,NIH3T3 [2],-22%
same,Potency,MCC-26,inactive
same,Potency,MKL-1,inactive
same,Potency,WaGa,inactive
CCN(CC)CCNC(=O)c1c(C)[nH]c(C=C2C(=O)Nc3ccc(F)cc32)c1C,Potency,CRL-7250,340 nM (active)
same,Potency,HEK293,270 nM (active)
same,Potency,KB-3-1,2150 nM (active)
same,Potency,MCC-13,42900 nM (active)
same,Potency,MCC-26,38200 nM (active)
same,Potency,MKL-1,12100 nM (active)
same,Potency,MKL-2,15200 nM (active)
same,Potency,UISO,6050 nM (active)
same,Potency,WaGa,13600 nM (active)
c1ccc(CNc2nc(NCc3ccccc3)c3ccccc3n2)cc1,max response,CRL-7250,-7.33%
same,Potency,HEK293,14800 nM (active)
same,Potency,KB-3-1,26400 nM (active)
same,Potency,MCC-13,inactive
same,Potency,MCC-26,inactive
same,Potency,MKL-1,inactive
same,Potency,MKL-2,18700 nM (active)
same,Potency,UISO,inactive
same,Potency,WaGa,inactive
Oc1cc(-c2nc(-c3ccccc3)[nH]c2-c2ccncc2)ccc1Cl,max response,CRL-7250,-23.8%
same,Potency,HEK293,23500 nM (active)
same,max response,KB-3-1,-18.3%
same,Potency,MKL-1,inactive
same,Potency,MKL-2,inactive
same,Potency,UISO,inactive
same,Potency,C33A,inactive
same,Potency,HeLa,inactive
same,Potency,Hek293T [4],inactive
same,Potency,JEG-3,inactive
CC(C(C)N1CC(=O)NC(=O)C1)N1CC(=O)NC(=O)C1 (stereo unspecified),outcome,CRL-7250,inactive
same,Potency,HEK293,1660 nM (active)
same,max response,KB-3-1,-3.89%
same,Potency,MCC-13,inactive
same,Potency,MCC-26,inactive
same,Potency,MKL-1,inactive
same,Potency,MKL-2,inactive
same,Potency,UISO,inactive
same,Potency,WaGa,inactive
CC(=O)N1CCN(c2ccc(OCc3nn(C)c(C)c3-c3cccc4c(CCCOc5cccc6ccccc56)c(C(=O)O)n(Cc5cccnc5)c34)cc2)CC1,outcome,CRL-7250,inactive
same,outcome,HaCat [1],inactive
same,outcome,KB-3-1,inactive
same,max response,NIH3T3 [2],-8.89%
same,outcome,HACAT [3],inactive
same,Potency,MCC-13,inactive
same,Potency,MCC-26,16600 nM (active)
same,Potency,MKL-1,3320 nM (active)
same,Potency,MKL-2,296 nM (active)
same,Potency,UISO,1180 nM (active)
same,Potency,WaGa,83.3 nM (active)
C[C@](Cc1c[nH]c2ccccc12)(NC(=O)OC1C2CC3CC(C2)CC1C3)C(=O)NC[C@H](NC(=O)CCC(=O)O)c1ccccc1 (stereo partly specified),outcome,CRL-7250,inactive
same,outcome,HaCat [1],inactive
same,max response,KB-3-1,-2.86%
same,max response,NIH3T3 [2],-5.4%
same,outcome,HACAT [3],inactive
same,Potency,MCC-13,inactive
same,Potency,MCC-26,inactive
same,Potency,MKL-1,inactive
same,Potency,MKL-2,inactive
same,Potency,UISO,inactive
same,Potency,WaGa,inactive
COC(=O)[C@@H]1CC2=CC(=O)CC[C@]2(C)[C@@]23O[C@@H]2C[C@@]2(C)[C@H](CC[C@@]24CCC(=O)O4)[C@@H]13,max response,CRL-7250,-3.2%
same,outcome,HaCat [1],inactive
same,outcome,KB-3-1,inactive
same,outcome,NIH3T3 [2],inactive
same,outcome,HACAT [3],inactive
same,Potency,HEK293T [5],inactive
same,Potency,MCC-13,inactive
same,Potency,MCC-26,inactive
same,Potency,MKL-1,inactive
same,Potency,MKL-2,inactive
same,outcome,NIH3T3 [6],inactive
same,Potency,UISO,inactive
same,Potency,WaGa,inactive
O=C(NCc1ccccc1)[C@H](Cc1ccccc1)NC(=O)[C@@H]1O[C@@H]1C(=O)NCCc1ccc(O)cc1,outcome,CRL-7250,inactive
same,outcome,HaCat [1],inactive
same,max response,KB-3-1,8.9%
same,max response,NIH3T3 [2],3.87%
same,outcome,HACAT [3],inactive
same,Potency,MCC-13,inactive
same,Potency,MCC-26,inactive
same,Potency,MKL-1,inactive
same,Potency,UISO,inactive
O=c1[nH]c(=O)n([C@H]2C[C@@H](O)[C@@H](CO)O2)cc1F,Potency,CRL-7250,18700 nM (active)
same,Potency,HEK293,52.6 nM (active)
same,Potency,KB-3-1,13200 nM (active)
same,Potency,NIH3T3 [2],18.7 nM (active)
same,Potency,MCC-13,332 nM (active)
same,Potency,WaGa,66.2 nM (active)
OCc1ccccc1O[C@@H]1O[C@H](CO)[C@H](O)[C@H](O)[C@H]1O,max response,CRL-7250,-20.8%
same,max response,HaCat [1],-10.2%
same,outcome,KB-3-1,inactive
same,outcome,NIH3T3 [2],inactive
same,Potency,MCC-13,inactive
same,Potency,MCC-26,inactive
same,Potency,MKL-1,inactive
same,Potency,MKL-2,inactive
same,outcome,NIH3T3 [6],inactive
same,Potency,UISO,inactive
same,Potency,WaGa,inactive
